Data: PubChem BioAssay AID1403 (National Center for Advancing Translational Sciences (NCATS), 2008)
Results filed as inconclusive are left out. Active and inactive are the calls of the source. Calls follow the shape of the dose curve; as a rule, active = well fitted curve in the direction sought with a large enough effect in the signal ratio; inconclusive = small, poorly fitted or top-dose-only effect, or a change in a side signal; inactive = no such curve, though single readings can be large or run the other way; the % refers to the signal ratio.

target: Follicle-stimulating hormone receptor (Homo sapiens) (UniProt P23945); assay: Counterscreen for Agonists of Thyroid Stimulating Hormone Receptor: HTRF Activity in a Follicle Stimulating Hormone Receptor Cell Line; conditions: HEK293-FSHR cells, 30 min; series mostly up to 91.7 µM; activation (cAMP increase): at the top concentration
From the text: NIH Chemical Genomics Center [NCGC] NIH Molecular Libraries Screening Centers Network [MLSCN] MLSCN Grant: 1 X01 MH080680-01 PI Name: Dr. Marvin Gershengorn, NIH NCGC Assay Overview: Confirmation of Thyroid Stimulating Hormone Receptor Agonists TSH is an alpha/beta heterodimeric glycoprotein hormone secreted from the anterior pituitary gland which belongs to the glycoprotein hormone family. The actions of TSH are mediated by a seven-transmembrane receptor, which upon TSH binding couples preferentially to the G-alpha (s) protein (Gs), resulting in activation of adenylate cyclase and increase in cyclic adenosine 3', 5' monophosphate (cAMP). The TSH receptor (THSR) is mainly expressed in thyroid follicular cells and regulates their growth and function. Recombinant TSH is used to activate TSHR in patients with thyroid cancer receiving thyroid hormone suppression therapy and to screen for residual tumor after surgery, but it is expensive and must be administered intramuscularly. An orally active small molecule TSHR agonist would serve as an invaluable research tool for studying TSHR pharmacology and physiology, and would have multiple advantages in therapeutic settings. However, no selective small molecule agonist of the TSH receptor exists, and no small molecule screen for TSHR agonists has ever been reported. In order to confirm specificity of the compounds to the TSHR, a confirmatory assay was conducted on a similar family member, the Follicle Stimulating Hormone (FSH) receptor, transfected into a HEK 293 cell line, using an orthogonal detection technology to measure cAMP stimulation: antibody-based Homogeneous Time Resolved Fluorescence (HTRF).
NCGC Assay Protocol Summary: Homogeneous Time Resolved Fluorescence (HTRF) cAMP Assay. HEK 293 cells stably transfected with a vector containing the FSH receptor and maintained under hygromycin selection were obtained from the laboratory of Dr. Marvin Gershengorn. Compounds were assayed using a HTRF cAMP detection kit (Cisbio) on the FSH receptor transfected cell line. Briefly, 750 cells were plated in 2.5 ul/well of complete media (DMEM containing 10 % FCS, and 100 uM RO 20-1724) in 1536 well solid bottom white plates and 23 nl/well compound in DMSO solution or controls was added. Following 30 minute incubation at room temperature, 2.5 ul/well of labeled d2 cAMP and 2.5 ul/well of anti-cAMP antibody (both diluted 1:20 in lysis buffer) were added to each well using a flying reagent dispenser (Aurora Discovery, San Diego) . Plates were measured using the Envision plate reader (PerkinElmer, Boston, MA) with excitation at 330 nm and emissions of 615 nm and 660 nm. Keywords: Follicle Stimulating hormone FSH, Thyroid-stimulating hormone TSH, TSHR, TSHR agonist, quantitative high throughput screening, qHTS, HTS, probe identification, CNG, cAMP, cyclic nucleotide gated ion channel PubChem

Compound	activation (cAMP increase)
O=C(COC(=O)C12CC3CC(CC(Br)(C3)C1)C2)NCc1ccco1	2.19% (inactive)
O=C1C2C3CCCC3=C3CCCC3C2C(=O)N1c1ccc(F)cc1 (stereo unspecified)	1.1% (inactive)
O=c1c2c(-c3ccccc3)csc2ncn1/N=C/c1cn(-c2ccccc2)nc1-c1cccs1	1.77% (inactive)
O=C1C2C3CCCC3=C3CCCC3C2C(=O)N1c1ccccc1Cl (stereo unspecified)	1.16% (inactive)
O=C1C2C3CCCC3=C3CCCC3C2C(=O)N1c1cccc(Cl)c1 (stereo unspecified)	1.12% (inactive)
NC(=O)c1nsc(C(=O)N(CC(=O)NCc2ccc3c(c2)OCO3)C2CCCC2)c1N	2.69% (inactive)
COc1ccc(C2Nc3ccccc3C(=O)N2Cc2ccco2)cc1COc1ccc([N+](=O)[O-])cc1 (stereo unspecified)	1.48% (inactive)
O=C1CC(c2ccccc2)CC2=C1C(c1ccco1)n1nc(C(F)(F)F)nc1N2 (stereo unspecified)	2.73% (inactive)
O=C1C2C3CCCC3=C3CCCC3C2C(=O)N1c1ccc(Cl)cc1 (stereo unspecified)	1.86% (inactive)
Cc1sc2ncn(/N=C/c3cn(-c4ccccc4)nc3-c3ccccc3)c(=O)c2c1C	2.19% (inactive)
COc1ccc(C2Nc3ccccc3C(=O)N2Cc2ccco2)cc1COc1ccc(NC(C)=O)cc1 (stereo unspecified)	2.5% (inactive)
COc1ccc(C2Nc3cccc(O)c3C(=O)N2Cc2ccccc2)cc1COc1ccc(NC(C)=O)cc1 (stereo unspecified)	2.5% (inactive)
CCn1c(=O)c(C(=O)CN2CCCc3ccccc32)c(N)n(Cc2ccccc2)c1=O	2.04% (inactive)
O=C(COC(=O)C12CC3CC(CC(C3)C1)C2)NCC1CCCO1 (stereo unspecified)	2.33% (inactive)
NC(=O)c1nsc(C(=O)N(CC(=O)NC2CCCC2)Cc2ccc3c(c2)OCO3)c1N	2.28% (inactive)
COc1cc(OC)c(C(=O)N(Cc2ccco2)Cc2cccs2)cc1OC	1.54% (inactive)
NC(=O)c1nsc(C(=O)N(CC(=O)NCc2ccc3c(c2)OCO3)C2CCCCC2)c1N	1.39% (inactive)
COc1ccc(C2Nc3ccccc3C(=O)N2Cc2ccco2)cc1COc1c(C)cccc1C (stereo unspecified)	2.19% (inactive)
COc1ccc(C(=O)N(Cc2ccco2)Cc2cccs2)c(OC)c1	2.98% (inactive)
COc1ccc(C(=O)N(Cc2ccco2)Cc2cccs2)c(O)c1	2.03% (inactive)
O=C(COC(=O)C12CC3CC(CC(C3)C1)C2)NCc1ccco1	1.72% (inactive)
COc1ccc(C(=O)N(Cc2ccco2)Cc2cccs2)cc1	1.97% (inactive)
Cc1nn(-c2ccccc2)c(N2CCCC2)c1/C=N/n1cnc2scc(-c3ccccc3)c2c1=O	1.54% (inactive)
O=C(COC(=O)C12CC3CC(CC(O)(C3)C1)C2)NCc1ccco1	1.41% (inactive)
O=C(COC(=O)C12CC3CC(CC(Cl)(C3)C1)C2)NCc1ccco1	3% (inactive)
CC(NC(=O)COC(=O)c1ccco1)C12CC3CC(CC(C3)C1)C2 (stereo unspecified)	2.3% (inactive)
